# Assay results as given in PubChem BioAssay AID1878 (Sanford-Burnham Center for Chemical Genomics, 2009).
# The campaign covered roughly 1,000 compounds. About 200 (20%) were called active. Not all results are given here. Measured potencies and affinities stand elsewhere. A number with no mark means an inactive call. Cut-off read from the data, not from the text of the source: active = inhibition above about 55%; inactive = the rest.
# Target: Dual specificity protein phosphatase 3 (Homo sapiens) (UniProt P51452)
# Experiment: VHR1 phosphatase inhibitors, biochemical (AID 1878)
# Conditions: recombinant VHR phosphatase, fluorogenic substrate; at 13.3 µM; active compounds read high
# Dual specificity protein phosphatase 3 (Homo sapiens), sequence (P51452 whole entry, looked up): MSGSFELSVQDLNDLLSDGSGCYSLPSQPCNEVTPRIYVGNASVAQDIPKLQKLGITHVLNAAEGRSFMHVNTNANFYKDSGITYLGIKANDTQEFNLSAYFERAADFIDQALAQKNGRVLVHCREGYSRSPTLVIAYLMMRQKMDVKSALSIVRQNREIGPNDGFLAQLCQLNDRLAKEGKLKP
row,Compound,inhibition
1,COc1ccc(N2CCN(c3ncnc4scc(-c5ccccc5)c34)CC2)cc1,16.6%
2,O=C(N/N=C1/C(=O)c2cccc3cccc1c23)c1ccc(Cl)cc1,98.9% (active)
3,CCn1c(=O)n(CC)c2cc(N3CCCC3)c(NC(=O)c3ccccc3F)cc21,-2.4%
4,Clc1nccnc1N/N=C/c1ccc(Br)cc1,1.6%
5,CCCCCc1nnc(NC(=O)Cc2ccc([N+](=O)[O-])cc2)s1,4.4%
6,O=C(N[C@@H](Cc1ccccc1)C(=O)N1CCC2(CC1)NCCc1[nH]cnc12)c1cccc(F)c1,19.9%
7,Cc1cccc(NC(=O)c2cc(-c3ccc(C)c(C)c3O)n[nH]2)c1,8.4%
8,O=C(c1cccc([N+](=O)[O-])c1)c1ccc2c(c1)C(=O)N(c1c[nH]c(=O)[nH]c1=O)C2=O,-0.9%
9,Cc1c(CCCN)c2ccccc2n1Cc1ccccc1,-12.5%
10,C=CCNC(=O)c1ccc(CN2CCC(Cc3ccccc3)CC2)cc1,-11.1%
11,COc1ccc(CNCC(O)(c2ccccc2)c2ccc(F)cc2)cc1OC (stereo not drawn),13%
12,O=C(Nc1ccc2nc3n(c(=O)c2c1)CCCC3)c1ccccc1F,-11.4%
13,CCn1c2ccccc2c2n[nH]c(=S)nc21,-2.6%
14,O=C(N=C1SC2CS(=O)(=O)CC2N1c1ccc(F)cc1F)C1CC1 (stereo not drawn),-8.3%
15,CCCCCCC(=O)Nc1nc(C)c(-c2csc(Nc3cc(OC)ccc3OC)n2)s1,11.7%
16,Cc1cccc(NC(=O)c2cc3c(=O)n4ccccc4nc3s2)c1,93.3% (active)
17,Cc1cc(=O)oc2c3c(cc(OCC(=O)NCC(=O)N[C@H](C(=O)O)C(C)C)c12)OC(C)(C)CC3,9.6%
18,c1cncc(-c2nc(-c3ccc4c(c3)OCCO4)cs2)c1,-10.9%
19,Cc1ccc(NC(=O)COc2cccc(/C=C3\SC(=S)N(CCC(=O)O)C3=O)c2)cc1Cl,79.2% (active)
20,O=C1CN(C(=O)c2ccccc2)C(c2ccccc2)c2cc(F)ccc2N1 (stereo not drawn),-4.4%
21,O=C(NC1CC2CCC(C1)N2Cc1ccccc1)c1ccccc1Br (stereo not drawn),-2.7%
22,O=C(O)CCN1C(=O)/C(=C/c2cn(-c3ccccc3)nc2-c2cccs2)SC1=S,98% (active)
23,C=CCN(C(=O)CNC(=O)c1cccs1)C(C(=O)NC(C)(C)C)c1ccccc1 (stereo not drawn),-6%
24,COCCn1c(SCC(=O)Nc2cccc(C)n2)nnc1-c1ccco1,3.1%
25,CCOC(=O)c1cc(/C(C)=N/OC(=O)c2ccc(C(C)(C)C)cc2)on1,0.2%

row,Compound,inhibition
1,CC(=O)N1c2ccc(S(=O)(=O)N(C)CC(=O)Nc3cccc(C)c3)cc2CC1C (stereo not drawn),-2.3%
2,Cc1cccc(CSc2[nH]c(=O)ncc2C)c1,1%
3,CCC(C)NC(=O)c1ccc(CSCc2ccc(Cl)cc2)o1 (stereo not drawn),-3.4%
4,O=C(O)C(CCCCNS(=O)(=O)c1ccc(F)cc1)NS(=O)(=O)c1ccc(F)cc1 (stereo not drawn),-6.2%
5,CCOC(=O)c1sc2ncnc(Nc3cccc(C(=O)O)c3)c2c1C,-6.2%
6,O=C(O)c1ccc(/C=N/NC(=O)c2cc3c(ccc4ccccc43)o2)cc1,98.7% (active)
7,Nc1[nH]n2c(=O)cc(-c3ccccc3)nc2c1N=Nc1ccc2c(c1)OCO2,98.8% (active)
8,COc1ccc(C2CC(=O)C(C=NCCO)=C(O)C2)cc1 (stereo not drawn),-0.8%
9,CCc1ccccc1NC(=O)C1CCCN1S(=O)(=O)c1ccc(-c2ccc(=O)[nH]n2)s1 (stereo not drawn),-1.8%
10,CC(C)OC(=O)CCCNc1ccc([N+](=O)[O-])cc1[N+](=O)[O-],5.9%
11,O=C1CCC(C(=O)N2CCCC2)CN1Cc1cccc(C(F)(F)F)c1 (stereo not drawn),-14.6%
12,Oc1cccc2ccc(/C=C/c3ccccc3Cl)nc12,-3.4%
13,O=C(CSc1nc2ccccc2[nH]1)NCCN1CCCCC1,-5.4%
14,CCOC(=O)CN(C)Cc1cn[nH]c1-c1ccc2cc(OC)ccc2c1,4%
15,CC(C)(C)CN1CCN(Cc2c[nH]c3ccccc23)CC1CCO (stereo not drawn),-9.5%
16,Cc1ccc(C(C(=O)NC2CCCC2)N(Cc2ccc(F)cc2)C(=O)c2snc(C(N)=O)c2N)o1 (stereo not drawn),10.6%
17,COc1cc(NC(=O)c2cnc(NCc3ccccc3)nc2C)cc(OC)c1OC,-1.7%
18,COc1ccc(NC(=O)CN2C(=O)/C(=C3\SC(=S)N(CCC(=O)O)C3=O)c3ccccc32)cc1,74.7% (active)
19,COCCn1c(SCC(=O)N2CCCC(C)C2)nnc1-c1ccco1 (stereo not drawn),-3.4%
20,CC(=O)N1CC(=O)Nc2ccc(F)cc2C1c1ccccc1 (stereo not drawn),32.3%
21,O=C(NCCc1ccccc1)C1CC(=O)N(CCc2ccccc2)C1 (stereo not drawn),-8.3%
22,COc1ccccc1Nc1nn2c(=O)c3ccc(C(=O)NCc4cccnc4)cc3nc2s1,97.1% (active)
23,COc1cc(C(=O)NCC2(c3ccccc3)CCCC2)ccc1OC(C)C,-7.1%
24,CN(C)C(=O)OCC1COc2ccccc2O1 (stereo not drawn),0.1%
25,COc1cccc(NC(=O)CCc2nc(-c3cccs3)no2)c1,11.2%

row,Compound,inhibition
1,Cc1ccc(S(=O)(=O)N(C)CC(=O)OCC(=O)NC(=O)NC(C)C)cc1,-21.6%
2,COc1ccc(Nc2nccc(-c3ccc(C#N)cc3)n2)cc1,-0.6%
3,Clc1ccc(Cl)c(OCCCCN2CCCCC2)c1,-4.8%
4,COC(=O)c1ccc(CNC(=O)C2CCC(=O)N(Cc3ccccn3)C2)cc1 (stereo not drawn),-6%
5,CC(C)(C)NC(=S)N1CCC(C(=O)c2ccc(F)cc2)CC1,-7.6%
6,Cc1cccc(C(=O)NCCCn2ccnc2)c1C,-6.9%
7,COCCN(C(=O)c1ccc(OC2CCN(S(=O)(=O)N(C)C)CC2)cc1)C(C)C,-6.4%
8,CC1Cc2cc(-c3csc(N)n3)ccc2O1 (stereo not drawn),7.6%
9,CCc1ccc(CN(C)C(=O)c2ccc3c(c2)OCCO3)cc1,11.2%
10,CC(C)[C@H](NC(=O)c1ccco1)C(=O)NCc1ccccc1,6%
11,Cc1ccc(OCC(=O)Nc2ccc(C(N)=O)cc2)cc1,19.4%
12,O=C(Cn1ccnc1)c1ccc(Cl)cc1,14.8%
13,O=C(Nc1ccc(Cl)c(Cl)c1)Nc1ccccn1,3.2%
14,COc1ccccc1-c1cc(C(=O)Nc2cccnc2Cl)no1,12.2%
15,O=C(Nc1cccc(F)c1)c1ccc2ncsc2c1,-14.9%
16,Brc1ccc(C2=Nc3ccccc3C(c3ccncc3)=NN2)cc1,82.1% (active)
17,CC(Cc1n[nH]c(=S)n1N)c1ccccc1 (stereo not drawn),-2.8%
18,Oc1ccc(C23CC4CC(CC(C4)C2)C3)cc1O,5.9%
19,COc1cc(/C=C2\SC(=O)N(Cc3ccc(F)cc3)C2=O)cc([N+](=O)[O-])c1O,53% (active)
20,O=C(c1cc(F)c(F)c(F)c1F)N1CCN(Cc2ccc3c(c2)OCO3)CC1,-6.3%
21,CCn1cc(C(=O)N2CCCC(N3CCN(c4cccc(C(F)(F)F)c4)CC3)C2)cn1 (stereo not drawn),-9%
22,CCN(CC)CCCNC(=O)c1ccc(CS(=O)(=O)c2ccccc2OC)o1,-2.3%
23,O=C(Nc1ccncc1)c1cc(-c2ccccn2)nc2ccc(Br)cc12,84.4% (active)
